VDR inh – vitamin D3 receptor (human) inhibition. P11473. AID 504847. 0.93% of 400,000 active. Potency, µM, without a hit: max response, negative = inhibition, usual class: inhibitors. VDR-SRC2-3 peptide fluorescence polarization, 2 h
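Fluorescence polarization assay measuring small-molecule disruption of VDR binding to the coregulator peptide SRC2-3. Compounds were pin-transferred (23 nl) into the reagent mix and incubated 2 h at room temperature before reading.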
Sfp inh – inhibitors of Bacillus subtilis Sfp phosphopantetheinyl transferase; AID 1490; 3.5% of 310,000 active; Biochemical Sfp PPTase activity, qHTS; Potency, µM, for inactives: largest response in the series, negative = inhibition, hits mostly inhibitors;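 also: the enzyme is Sfp with the accession as filed and its product quenches rhodamine fluorescence; 0% = enzyme reaction without inhibitor and -100% = no enzyme wells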
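Sfp 15 nM + cpd, 15 min RT; start w/ rhodamine-CoA 5 uM, BHQ-2-YbbR 12.5 uM (final); 50 mM Hepes pH 7.6, 10 mM MgCl2, 0.01% NP-40, 0.01% BSA; read 525/598 nm at 0 and 30 min.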
PLK1 PBD inh – blocks phosphopeptide binding to human PLK1 polo-box domain. P53350. Plk1 PBD binding of FITC phosphopeptide, fluorescence polarization. Potency, µM, for the others: max response, negative = inhibition, actives largely listed as inhibitors. 2.8% of 360,000 active; also: series mostly up to about 57 µM; nearly all actives have a fitted effect of over 65% in size
Target sequence (P53350 whole entry, looked up, the tested form may be a part): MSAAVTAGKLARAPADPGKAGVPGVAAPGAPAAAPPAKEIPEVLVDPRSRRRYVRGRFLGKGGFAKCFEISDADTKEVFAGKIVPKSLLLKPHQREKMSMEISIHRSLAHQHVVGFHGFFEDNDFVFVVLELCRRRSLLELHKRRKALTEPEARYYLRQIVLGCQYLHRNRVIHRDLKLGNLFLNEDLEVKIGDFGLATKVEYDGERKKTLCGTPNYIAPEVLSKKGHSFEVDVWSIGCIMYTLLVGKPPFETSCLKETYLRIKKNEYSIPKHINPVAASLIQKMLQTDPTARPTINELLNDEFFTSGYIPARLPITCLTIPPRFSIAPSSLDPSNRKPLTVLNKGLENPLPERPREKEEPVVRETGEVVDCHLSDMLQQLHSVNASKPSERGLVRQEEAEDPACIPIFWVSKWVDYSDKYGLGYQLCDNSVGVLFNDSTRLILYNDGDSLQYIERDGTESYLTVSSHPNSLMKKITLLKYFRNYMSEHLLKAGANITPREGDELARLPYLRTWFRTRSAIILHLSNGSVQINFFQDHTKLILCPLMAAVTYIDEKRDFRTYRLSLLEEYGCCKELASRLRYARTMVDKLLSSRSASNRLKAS
ALOX12 inh – blocks human arachidonate 12S-lipoxygenase. P18054. purified 12hLO, xylenol orange hydroperoxide absorbance. Potency, µM (top dose mostly 108 µM), without a hit: at the top dose activity change, negative = inhibition, hits mostly inhibitors. 1.1% of 580,000 active. AID 1671190
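Purified human 12hLO (150 nM final) in 25 mM Hepes, 0.01% Triton X-100, pH 7.0 was preincubated 15 min at room temperature with compound. Then 40 uM arachidonic acid was added, 30 min. Hydroperoxide was read by Fe-XO absorbance ratio 573/405 nm.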
An asterisk follows results filed as active; [ ] = dose if it differs, or a comment. The list is not random: actives were taken first. Their share in the collection is about 4.2%. Calls follow the shape of the dose curve; as a rule, active = well fitted curve in the direction sought with a large enough effect; inconclusive = small, poorly fitted or top-dose-only effect, or another doubt; inactive = no such curve, though single readings can be large; an effect the other way counts as inactive or inconclusive. Unless noted, % is scaled to controls: 0 for no effect and ±100 for the full control effect; potency is read from the fitted curve at half-maximal effect.

Results for COc1cc2c(cc1OC)C(=O)N(C)CC2 ?
VDR inh: -1.7%; Sfp inh: 22.7%; PLK1 PBD inh: 7.4%; ALOX12 inh: 4.2%

How did CCOc1ccc(-n2c(N)c(C(=O)N3CCN(C)CC3)sc2=S)cc1 do in these assays?
VDR inh: -3.1%; Sfp inh: 14.0%; PLK1 PBD inh: -8.3%; ALOX12 inh: -2.2%

Results for COc1ccc(OCC(=O)NC(=S)N2CCCc3ccccc32)cc1 ?
VDR inh: inconclusive; Sfp inh: 56.2µM*; PLK1 PBD inh: inconclusive; ALOX12 inh: inconclusive

Results for COC(=O)CNC(=O)/C=C/c1ccc(OC)cc1 ?
VDR inh: 9.7%; Sfp inh: 13.8%; PLK1 PBD inh: -4.4%; ALOX12 inh: 20.1%

What do the screens show for `CSc1ccc(C2C(C(=O)c3ccco3)=C(O)C(=O)N2c2nnc(SC)s2)cc1` (stereo not given)?
VDR inh: inconclusive; Sfp inh: inconclusive; PLK1 PBD inh: inconclusive; ALOX12 inh: 39.8µM*

What do the screens show for `Cc1ccc(NC(=O)c2ccc(=O)[nH]n2)cc1S(=O)(=O)Nc1ccccc1Cl`?
VDR inh: -11.8%; PLK1 PBD inh: -10.1%; ALOX12 inh: 254.2%

How did Cc1c(NC(=O)Oc2ccccc2)sc(=S)n1C do in these assays?
VDR inh: -4.8%; Sfp inh: 56.2µM*; PLK1 PBD inh: 15µM*; ALOX12 inh: -12.2%

What do the screens show for `CSc1ccccc1OCc1cc(C(=O)N(C)Cc2nonc2C)no1`?
VDR inh: -3.6%; Sfp inh: 5.4%; PLK1 PBD inh: -3.6%; ALOX12 inh: -10.8%

Results for O=C(COC(=O)COc1ccccc1)Nc1ncc([N+](=O)[O-])s1 ?
VDR inh: inconclusive; PLK1 PBD inh: 16.8µM*; ALOX12 inh: inconclusive

Results for C/C(Cl)=C/Cn1c(SC(C)C)nc2c1c(=O)[nH]c(=O)n2C ?
VDR inh: -10.8%; Sfp inh: inconclusive; PLK1 PBD inh: inconclusive

Results for CN(Cc1ccccc1)S(=O)(=O)c1ccc(NC(=S)NC(=O)C2CCCCC2)cc1 ?
VDR inh: -11.1%; Sfp inh: 14.1%; PLK1 PBD inh: -19.8%; ALOX12 inh: 17.8µM*

How did CCCCCCCCCC[N+](C)(C)CC/C=C1/c2ccccc2Sc2ccc(Cl)cc21 do in these assays?
VDR inh: -8.7%; Sfp inh: 31.6µM*; PLK1 PBD inh: -18.4%

What do the screens show for `COc1ccc(C(=O)NNC(=O)CSc2nnnn2C)cc1`?
VDR inh: -12.1%; Sfp inh: 11.2%; PLK1 PBD inh: -17.1%; ALOX12 inh: -0.7%

What do the screens show for `CCN(CC)C(=O)c1[nH]cnc1C(=O)N[C@@H](C)C(=O)OCc1ccccc1`?
VDR inh: -14.7%; Sfp inh: 11.6%; PLK1 PBD inh: -9.0%; ALOX12 inh: -1.0%

Results for CCSc1ncc(/C=N/Nc2ccccc2)n1C ?
VDR inh: -12.8%; Sfp inh: -0.7%; PLK1 PBD inh: 7.52µM*; ALOX12 inh: 6.6%

What do the screens show for `CCOC(=O)c1c(C)oc2c1cc(NS(=O)(=O)c1ccc(C(=O)O)cc1)c1ccccc12`?
VDR inh: -1.9%; Sfp inh: 56.2µM*; PLK1 PBD inh: 26.7µM*; ALOX12 inh: inconclusive

What do the screens show for `CCc1c(C)nc(N2CCN(c3ccc(F)cc3)CC2)[nH]c1=O`?
VDR inh: -8.6%; Sfp inh: 10.5%; PLK1 PBD inh: -7.4%; ALOX12 inh: 10.6%

What do the screens show for `COc1cc(-c2nc(S(=O)(=O)c3ccc(C)cc3)c(N(C)C)o2)cc(OC)c1OC`?
VDR inh: 0.5%; Sfp inh: 56.2µM*; PLK1 PBD inh: -0.1%; ALOX12 inh: -1.8%

What do the screens show for `Cc1cc(C)cc(NC(=O)Cn2ncn3c(cc4ccccc43)c2=O)c1`?
VDR inh: -10.9%; Sfp inh: 1.6%; PLK1 PBD inh: 4.0%; ALOX12 inh: 2.4%

How did Cc1onc(-c2ccccc2Cl)c1C(=O)Nc1c(C)n(C)n(-c2ccccc2)c1=O do in these assays?
VDR inh: 1.0%; Sfp inh: 17.1%; PLK1 PBD inh: 4.2%; ALOX12 inh: 5.5%

How did Cn1nc(Oc2ncc(C(F)(F)F)cc2Cl)cc1C(F)(F)F do in these assays?
VDR inh: -26.4%; Sfp inh: 11.6%; PLK1 PBD inh: 26.7µM*; ALOX12 inh: 8.6%

How did C=CCN(Cc1cccs1)C(=O)/C=C/c1ccccc1 do in these assays?
ALOX12 inh: 3.1%

What do the screens show for `CN1CC(=O)N(C2CCNCC2)Cc2c(NCCc3cccc(F)c3)ncnc21`?
ALOX12 inh: 17.8µM*

What do the screens show for `CCN(CC)Cc1cnc2c(C(=O)N3CCOC(C(F)(F)F)C3)cnn2c1` (stereo not given)?
ALOX12 inh: 18.6%

What do the screens show for `CC1(C)NC(=O)N(Cc2cc(=O)n3ccsc3n2)C1=O`?
VDR inh: 16.9%; Sfp inh: 11.9%; PLK1 PBD inh: -15.1%; ALOX12 inh: 12.9%

What do the screens show for `O=[N+]([O-])c1ccc(-[n+]2ccc3ccccc3c2)c([N+](=O)[O-])c1`?
VDR inh: 79.4µM*; PLK1 PBD inh: 23.8µM*; ALOX12 inh: inconclusive

How did O=C(Cc1cccs1)OCC(=O)c1ccccc1 do in these assays?
ALOX12 inh: 39.8µM*

What do the screens show for `Cc1ccc(C)c(/C(O)=C2\C(=O)C(=O)N(c3nnc(C)s3)C2c2ccc(C(C)C)cc2)c1` (stereo not given)?
ALOX12 inh: 44.7µM*

What do the screens show for `CS(=O)(=O)N(CC(=O)N1CCN(c2ccccc2)CC1)c1cccc(Br)c1`?
VDR inh: 3.2%; Sfp inh: 3.4%; PLK1 PBD inh: 1.7%; ALOX12 inh: 28.2µM*

How did COc1ccc(N=C2NN=C(c3ccc4c(c3)OCCO4)CS2)cc1 do in these assays?
VDR inh: -9.8%; Sfp inh: inconclusive; PLK1 PBD inh: 26.7µM*; ALOX12 inh: -23.0%

How did COc1cccc(Cn2cnc(-c3ccccc3OC)c2-c2cccs2)c1 do in these assays?
PLK1 PBD inh: -14.9%; ALOX12 inh: inconclusive

How did Cc1cccn2cc(CSc3ccccc3N)nc12 do in these assays?
VDR inh: -10.8%; Sfp inh: inconclusive; PLK1 PBD inh: inconclusive; ALOX12 inh: 21.8%

How did COc1ccc(C(=O)Oc2ccc3oc(=O)sc3c2)cc1 do in these assays?
VDR inh: inconclusive; Sfp inh: 50.1µM*; PLK1 PBD inh: -24.2%; ALOX12 inh: -21.3%

Results for COc1ccc(-c2nc3oc4cc(OC)ccc4c(=O)c3c(=O)n2Cc2ccco2)cc1 ?
VDR inh: -10.4%; Sfp inh: 25.1µM*; PLK1 PBD inh: -16.6%; ALOX12 inh: inconclusive

Results for CCCNC(=O)N1CCC(N2C(=O)C(OC)C23CCOCC3)CC1 (stereo not given) ?
ALOX12 inh: 42.9%

Results for CCCCC1(CO)C(=O)N(c2ccccc2)N(c2ccccc2)C1=O ?
VDR inh: -17.9%; Sfp inh: -3.3%; PLK1 PBD inh: -16.5%; ALOX12 inh: 413.6%

How did OC(CNCc1ccncc1)c1ccccc1 (stereo not given) do in these assays?
VDR inh: -18.9%; Sfp inh: 15.3%; PLK1 PBD inh: 26.7µM*; ALOX12 inh: inconclusive

How did COCC(=O)Nc1cccc(-c2ccc3nncn3n2)c1 do in these assays?
VDR inh: 5.2%; Sfp inh: 19.3%; PLK1 PBD inh: 2.3%; ALOX12 inh: -17.8%
